According to PubChem BioAssay AID504834 (National Center for Advancing Translational Sciences (NCATS), 2011):
About 22,000 (6.9%) of roughly 320,000 compounds were called active. Where a call stands in place of a potency, no number is given. Not shown: some 27% with an inconclusive outcome. The call rests on the fitted dose curve; in most records, active means well fitted inhibition curve with a large enough effect; inconclusive means small, poorly fitted or top-dose-only effect, or another doubt; inactive means no such curve, though single readings can be large or run the other way. This excerpt belongs to a sample that is enriched for actives.

experiment: Primary qHTS for delayed death inhibitors of the malarial parasite plastid, 96 hour incubation; conditions: P. falciparum luciferase reporter growth; series mostly up to 28.7 µM
Method in brief: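 Parasite growth measured via integrated firefly luciferase reporter in P. falciparum. Infected erythrocytes at 2% hematocrit, 0.05% parasitemia final were treated 96 hours at 37 C under 5% CO2, and luminescence was read.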
Potency means the concentration at half of the fitted maximal effect.

Which Potency does the source give for `COc1ccc(C(=O)N[C@H](C(=O)NCc2ccccc2)C(C)C)cc1` here?
Its Potency is “inactive”.

With `Cc1ccccc1-n1c(C)cc(/C=C2\NC(=O)NC2=O)c1C` as the compound, how does the Potency read?
Its Potency is “inactive”.

With `COc1ccc(C2/C=C\CN(CC(C)C)CC(=O)N2Cc2ccc(F)cc2)cc1` (stereo not drawn) as the compound, how does the Potency read?
The Potency was “inactive”.

For `O=C(Cc1ccccc1)N1N=C(c2ccncc2)CC1(O)C(F)(F)F` (stereo not drawn), which Potency is on record?
The Potency was 13.1 µM (active).

For `CCc1ccc(S(=O)(=O)Nc2ccc(C)c(NS(C)(=O)=O)c2)cc1`, which Potency is on record?
The Potency was “inactive”.

For `O=C(Nc1ccnn1C1CCN(C/C=C/c2ccc(F)cc2)CC1)C1CCCC1`, which Potency is on record?
The Potency was “inactive”.

With `COc1ccc(CN2C3CCCC2CC(NC(=O)c2cccc(F)c2)C3)cc1` (stereo not drawn) as the compound, how does the Potency read?
Its Potency is “inactive”.

With `CCCCNC(=O)N(O)C1N(/N=C/c2ccc(N(C)C)cc2)C(=S)SC1(C)C` (stereo not drawn) as the compound, how does the Potency read?
Its Potency is “inactive”.

For `CCOc1ncccc1C(=O)NNC(=O)c1cccc(S(=O)(=O)Nc2ccccc2OC)c1`, which Potency is on record?
The Potency was “inactive”.

For `O=S(=O)(NC1CCCC1)c1ccc(-n2cnnn2)cc1`, which Potency is on record?
The Potency was “inactive”.

Which Potency does the source give for `CCOC(=O)CN/C=C(\C#N)c1ccc(F)cc1` here?
Its Potency is “inactive”.

Which Potency does the source give for `Cc1nc2ccc(S(=O)(=O)NCC(=O)O)cc2s1` here?
Its Potency is 16.5 µM (active).

With `Cn1nc(-c2ccccc2)c2cc([N+](=O)[O-])ccc21` as the compound, how does the Potency read?
Its Potency is 9.28 µM (active).

Which Potency does the source give for `Cn1c(CCc2ccccc2)nnc1SCC(N)=O` here?
Its Potency is “inactive”.

With `CC(=O)c1ccc(S(=O)(=O)NCc2nnnn2-c2ccccc2)cc1` as the compound, how does the Potency read?
The Potency was “inactive”.

With `CCOc1ccc(C(=O)Nc2cc(Cl)ccc2-n2cncn2)cc1OC` as the compound, how does the Potency read?
The Potency was “inactive”.

Which Potency does the source give for `CCOc1ccc(CNC(=O)CCC(=O)N2CCSc3ccccc32)cc1` here?
Its Potency is “inactive”.

With `CCCCCCCN=C(C)c1ccccc1O` as the compound, how does the Potency read?
The Potency was “inactive”.

With `CS(=O)(=O)N(CC(=O)N1CCCC1)Cc1ccccc1` as the compound, how does the Potency read?
Its Potency is “inactive”.

Which Potency does the source give for `COc1cc(C(=O)NNC(=O)c2ccc(S(=O)(=O)N3CCCCC3)cc2)cc(OC)c1OC` here?
Its Potency is “inactive”.

With `CCOc1cccc(SCc2noc(C(=O)NC(C)C)c2C(=O)O)c1` as the compound, how does the Potency read?
The Potency was “inactive”.

Which Potency does the source give for `Cc1ccc2cc(/C=N/NC(=O)[C@@H]3CCCN3)c(Cl)nc2c1` here?
The Potency was “inactive”.

With `Cc1ccc2c(CN3CCN(S(=O)(=O)c4ccccc4C(F)(F)F)CC3)cc(=O)oc2c1` as the compound, how does the Potency read?
Its Potency is 9.28 µM (active).

For `O=C(O)CC(CC(=O)N1CCOCC1)c1ccccc1` (stereo not drawn), which Potency is on record?
Its Potency is “inactive”.

For `O=C1CN(C(=O)CN2C(=O)NC3(CCCCC3)C2=O)c2ccccc2N1`, which Potency is on record?
The Potency was 14.7 µM (active).

For `CCn1c(=O)c(=O)n(CC)c2cc(N3CCCCC3)c(NC(=O)c3ccc(Cl)cc3)cc21`, which Potency is on record?
Its Potency is “inactive”.

For `CC(C)(CNC(=O)Cc1ccc(Cl)cc1Cl)N1CCOCC1`, which Potency is on record?
The Potency was “inactive”.

With `COC(=O)C1=C(Nc2ccc(OC)cc2)C=C(C)C(C(=O)OC)C1c1ccc(C)cc1` (stereo not drawn) as the compound, how does the Potency read?
Its Potency is “inactive”.

With `CN(c1ccccc1)S(=O)(=O)c1cccc(NC(=O)Cc2c(F)cccc2Cl)c1` as the compound, how does the Potency read?
Its Potency is 14.7 µM (active).

Which Potency does the source give for `CCc1ccc(C(=O)COC(=O)c2ccco2)cc1` here?
The Potency was “inactive”.

For `CCOC(=O)c1c(NC(=S)NC)sc2c1CCCC2`, which Potency is on record?
The Potency was 8.28 µM (active).

For `CN(C)CCNc1ccc(-c2n[nH]c(=O)c3ccccc23)cc1[N+](=O)[O-]`, which Potency is on record?
The Potency was “inactive”.

Which Potency does the source give for `CCN(CC(=O)Nc1c(F)cccc1F)C(=O)c1ccc(-c2ccccc2)cc1` here?
The Potency was “inactive”.

For `O=C(Nc1cccc(S(=O)(=O)NC2=NCCC2)c1)C1CCCCC1`, which Potency is on record?
Its Potency is “inactive”.

With `COc1ccc2c(c1)c1nc3n(c(=O)c1n2CC(=O)Nc1ccccc1)CCS3` as the compound, how does the Potency read?
Its Potency is “inactive”.

Which activity change, negative = inhibition does the source give for `O=c1cc(CSc2ccccn2)nc(N2CCN(c3ccccc3)CC2)[nH]1` here?
Its activity change, negative = inhibition is -8.4% [at 5.75 µM] (inactive).

Which Potency does the source give for `Cc1cc(=O)oc2c1ccc1ccccc12` here?
The Potency was “inactive”.

With `CCCCNC(=O)N(O)C1N(/N=C/c2ccccc2O)C(=S)SC1(C)C` (stereo not drawn) as the compound, how does the Potency read?
The Potency was 3.29 µM (active).

With `NC(=O)c1cc(S(=O)(=O)NCCCc2ccco2)cs1` as the compound, how does the Potency read?
Its Potency is “inactive”.

For `CC[C@]1(O)CC2CN(CCc3c([nH]c4ccccc34)[C@@](C(=O)OC)(c3cc4c(cc3OC)N(C=O)[C@H]3[C@@](O)(C(=O)OC)[C@H](OC(C)=O)[C@]5(CC)C=CCN6CC[C@]43[C@@H]65)C2)C1` (stereo partly drawn), which Potency is on record?
The Potency was 0.262 µM (active).

For `COC(=O)c1cc(N2CCNCC2)nc2ccccc12`, which Potency is on record?
Its Potency is “inactive”.

Which Potency does the source give for `CCc1nccn1CCC(=O)N1CCCC(N2CCN(c3ccccc3F)CC2)C1` (stereo not drawn) here?
Its Potency is “inactive”.

For `O=C(COC(=O)c1ccc(S(=O)(=O)Nc2ccccc2)cc1)NCC1CCCO1` (stereo not drawn), which Potency is on record?
Its Potency is “inactive”.

With `O=C(COC(=O)Cn1[nH]c(=O)c2ccccc2c1=O)Nc1c(Cl)cccc1C(F)(F)F` as the compound, how does the Potency read?
Its Potency is “inactive”.

For `COc1cc(OC)nc(S(C)(=O)=O)n1`, which Potency is on record?
Its Potency is 11.7 µM (active).

For `COc1ccc(NC(=O)/C(Cl)=C(/Cl)S(=O)Cc2ccc(C)cc2)cn1` (stereo not drawn), which Potency is on record?
Its Potency is “inactive”.

For `COC(=O)c1cc(S(=O)(=O)N2CCC(C(N)=O)CC2)oc1C`, which Potency is on record?
The Potency was “inactive”.

Which Potency does the source give for `COc1ccc([C@@H]2[C@@H]3C(=O)N(C(C)(C)C)C(=O)[C@@H]3[C@]3(Cc4ccccc4)C(=O)N(c4cccc(Br)c4)C(=O)N23)cc1` here?
The Potency was 1.65 µM (active).

Which Potency does the source give for `C#CC(C)(C)NC(=O)c1cnc(-c2ccccc2)nc1-c1ccccc1` here?
The Potency was “inactive”.

With `Cc1ccc(NC(=O)COC(=O)CN2CCCCCC2=O)c(C)c1` as the compound, how does the Potency read?
Its Potency is “inactive”.

For `Cc1sc2ncnc(N3CCC(C(=O)Nc4nc5ccc(Cl)cc5s4)CC3)c2c1C`, which Potency is on record?
The Potency was “inactive”.

For `CC1(C)C(C=C(Cl)Cl)C1C(=O)NC(O)C(=O)c1ccccc1` (stereo not drawn), which Potency is on record?
The Potency was “inactive”.

Which Potency does the source give for `CCN(CC(=O)NCc1cccs1)C(=O)/C=C/c1ccc(C)cc1` here?
The Potency was “inactive”.

Which Potency does the source give for `Cn1c(SCC(=O)N/N=C/c2ccc(O)c(O)c2)nc2ccccc21` here?
The Potency was “inactive”.

Which Potency does the source give for `O=C(Nc1ccc2c(c1)OCO2)C1CC1(Cl)Cl` (stereo not drawn) here?
The Potency was “inactive”.

Which Potency does the source give for `O=C(CN1C(=O)NC2(CCCCCC2)C1=O)NCc1cccs1` here?
The Potency was “inactive”.

With `Cc1ccc(S(=O)(=O)NCc2nc3ccccc3c(=O)n2N)cc1` as the compound, how does the Potency read?
The Potency was “inactive”.

For `O=C(NC(Cc1ccc(O)cc1)C(=O)O)/C(=C/c1ccccc1)NC(=O)c1ccccc1` (stereo not drawn), which Potency is on record?
The Potency was 11.7 µM (active).

With `O=C(c1cc(=O)c2ccccc2o1)N1CCN(c2ccccc2)CC1` as the compound, how does the Potency read?
Its Potency is “inactive”.

Which Potency does the source give for `COc1ccc(NC(=O)CSCc2ccc([N+](=O)[O-])cc2)cc1OC` here?
Its Potency is “inactive”.

Which Potency does the source give for `Cn1cnnc1SCc1nnc(-c2ccccc2Br)o1` here?
The Potency was “inactive”.

For `CC(C)C[C@@H](CO)N1CCN(Cc2ccc(O)cc2)CCC1=O`, which Potency is on record?
Its Potency is “inactive”.

Which Potency does the source give for `O=C(O)c1ccccc1-c1ccccc1C(=O)Nc1ccccc1Br` here?
Its Potency is “inactive”.

With `CCOc1ccccc1NS(=O)(=O)c1cc2c3c(c1)C(C)C(=O)N3CCC2` (stereo not drawn) as the compound, how does the Potency read?
Its Potency is “inactive”.

With `Cc1occc(=O)c1OCc1ccc(F)cc1` as the compound, how does the Potency read?
The Potency was “inactive”.

With `CCCc1c(C(=O)O)cnn1-c1ccc(Cl)cc1` as the compound, how does the Potency read?
Its Potency is “inactive”.

Which Potency does the source give for `COC(=O)N/N=C/c1c[n+]([O-])c2ccccc2[n+]1[O-]` here?
The Potency was “inactive”.

Which Potency does the source give for `CCOC(=O)c1ccc(NC(=S)Nc2cc(C)cc(C)n2)cc1` here?
Its Potency is “inactive”.
